hNpr1 antagonist: antagonists of human natriuretic peptide receptor Npr1; actives 1.6% (n = 76,000); HEK293 hNpr1 GloSensor cGMP, ANP-stimulated luminescence; P16066; Potency, µM (doses to about 46.3 µM), for the others: at the top dose activity change, negative = inhibition, usual class: inhibitors; AID 1347048; calls by dose curve; also: nearly all actives have a fitted effect of over 60% in size
Target sequence (P16066 whole entry, looked up): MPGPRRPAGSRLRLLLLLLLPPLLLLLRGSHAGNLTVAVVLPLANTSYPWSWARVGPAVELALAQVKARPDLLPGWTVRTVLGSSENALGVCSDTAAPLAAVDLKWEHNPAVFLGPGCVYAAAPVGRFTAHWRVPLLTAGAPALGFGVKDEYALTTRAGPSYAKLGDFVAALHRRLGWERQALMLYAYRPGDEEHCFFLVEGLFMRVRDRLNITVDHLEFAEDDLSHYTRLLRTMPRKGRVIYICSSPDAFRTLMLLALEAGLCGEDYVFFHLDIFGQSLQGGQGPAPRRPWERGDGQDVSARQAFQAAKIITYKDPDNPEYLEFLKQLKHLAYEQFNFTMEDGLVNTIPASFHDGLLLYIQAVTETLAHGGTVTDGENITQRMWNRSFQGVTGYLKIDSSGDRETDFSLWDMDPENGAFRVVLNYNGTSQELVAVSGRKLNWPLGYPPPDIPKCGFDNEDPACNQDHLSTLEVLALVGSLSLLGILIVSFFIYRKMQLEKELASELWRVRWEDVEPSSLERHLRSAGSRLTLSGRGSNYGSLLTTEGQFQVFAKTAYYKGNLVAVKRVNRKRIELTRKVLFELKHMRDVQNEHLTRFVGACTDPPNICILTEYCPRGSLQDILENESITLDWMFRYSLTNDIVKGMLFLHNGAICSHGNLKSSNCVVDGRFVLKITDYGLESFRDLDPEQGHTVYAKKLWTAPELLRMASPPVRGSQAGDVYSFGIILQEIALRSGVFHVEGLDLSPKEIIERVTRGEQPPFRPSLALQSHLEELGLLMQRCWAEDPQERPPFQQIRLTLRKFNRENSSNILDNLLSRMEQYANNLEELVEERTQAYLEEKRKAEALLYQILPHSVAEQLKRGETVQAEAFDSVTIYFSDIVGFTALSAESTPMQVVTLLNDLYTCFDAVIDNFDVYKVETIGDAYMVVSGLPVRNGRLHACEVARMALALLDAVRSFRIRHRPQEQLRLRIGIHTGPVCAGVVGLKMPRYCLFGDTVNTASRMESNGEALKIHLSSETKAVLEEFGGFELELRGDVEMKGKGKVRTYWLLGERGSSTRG
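Compound pre-incubated 30 min at room temperature on GloSensor-loaded HEK293 cells stably carrying hNpr1 and the pGS-40F cGMP biosensor. Stimulation uses hNppA at 0.1 nM final; luminescence is taken at baseline and 20 min post-agonist.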
HEK293 tox: kills HEK 293 cells. AID 1345083. HEK 293 viability, ATP luminescence (CellTiter-Glo), 48-72 h. actives 6.6% (n = 94,000). Potency, µM (doses to about 115 µM), for inactives: at the top dose activity change, negative = cytotoxicity, most hits filed as inhibitors; also: nearly all actives have a fitted effect of over 60% in size
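Cytotoxicity was scored by loss of ATP-coupled luminescence (CellTiter-Glo) in HEK 293 cells. Compound treatment ran 48 or 72 hr at 37 degree Celsius, 5% CO2, 95% humidity.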
Luciferase inh: inhibitors of firefly (Photinus pyralis) luciferase | purified P. pyralis luciferase, luminescence, biochemical | Potency, µM (highest dose often 115 µM), hits mostly inhibitors | P08659 | actives 2.5% (n = 76,000); also: nearly all actives have a fitted effect of over 65% in size
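FLuc 10nM, D-luciferin 10uM, ATP 10uM, Mg acetate 10mM, Tris acetate pH 7.5, Tween/BSA; cpd qHTS; enzyme added last; CCD luminescence.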
3T3 cytotox: cytotoxic compounds in NIH 3T3 cells. NIH 3T3 viability, CellTiter-Glo ATP luminescence, 48-72 h. actives 4.3% (n = 94,000). Potency, µM (highest dose often 96.7 µM), for the others: at the top dose activity change, negative = cytotoxicity, actives largely listed as inhibitors; also: nearly all actives have a fitted effect of over 55% in size
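NIH 3T3 cells at 400 cells/well received 23 nL of compound by pintool and were incubated 48 or 72 h at 37 °C. Viability was read as ATP-coupled CellTiter-Glo luminescence.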
Active calls of the source: *; i = inactive; ? = inconclusive; nt = no result given; ! = not confirmed by another sample; [ ] = another dose, or the depositor's remark. Sampled rows, rich in hits. Any-hit rate of the full collection: about 11%. Unless noted, calls follow the shape of the dose curve; as a rule, active = well fitted curve in the direction sought with a large enough effect; inconclusive = small, poorly fitted or top-dose-only effect, or another doubt; inactive = no such curve, though single readings can be large; an effect the other way counts as inactive or inconclusive. % is scaled to controls: 0 for no effect and ±100 for the full control effect; potency is read from the fitted curve at half-maximal effect.

SMILES	hNpr1 antagonist	HEK293 tox	Luciferase inh	3T3 cytotox
COc1ccc(CCNC(=O)C2CCCN(Cc3cccc(-c4ccc(F)cc4F)c3)C2)cc1 (stereo not given)	nt	10µM*	nt	?
COc1ccc(-c2cccc(C(=O)N3CCC(NC(=O)Nc4ccccc4)CC3)c2)nn1	nt	-21%	nt	-26%
Cc1ccc(Nc2ccnc(N3CCCC3C(=O)NCC3CC3)n2)cc1 (stereo not given)	nt	35µM*	nt	-8%
COc1ccc(-c2cc(N3CCCN(C(=O)c4ccccc4OC)CC3)n[nH]2)cc1	-2%	-26%	i	-22%
CC(C)CNc1ccc2c(n1)C(C)(C(=O)Nc1ccncc1)CN(Cc1ccccc1)C2 (stereo not given)	-16%[70.6 µM]	32µM*	i	22µM*
Cc1cc(C)cc(-c2ccc(CN3CCCC3C(=O)NC3CC3)cc2)c1 (stereo not given)	nt	50µM*	nt	?
O=C(Cc1ccccn1)N1CCC(C(=O)N2CCCC2c2nc3ccncc3[nH]2)CC1 (stereo not given)	nt	-11%	nt	-16%
Cc1nn2c(c1-c1ccnn1C(C)C)N(Cc1ccc(O)cc1)CCC2	-7%[70.6 µM]	?	i	?
Cc1nnc2ccc(N3CCN(C(=O)NC(C)C)CC3)nn12	nt	i	nt	-19%[138 µM]
C1CCC(COCCc2noc(C3CCCNC3)n2)C1 (stereo not given)	-4%	-18%	i	1%
Cc1nn(-c2ccc(C(C)(C)C)cc2)c(C)c1[C@@H]1C=C[C@@H](NC(=O)CC(C)(C)CC(=O)O)C1	1%	i	?	?
CN(CC[C@H]1CN(C(=O)c2cccs2)CC[C@H]1CC(=O)O)c1ccccc1	5%[70.6 µM]	i	i	0%[174 µM]
CCc1ccc(S(=O)(=O)N2CC(COC)C3(CCNCC3)C2)cc1 (stereo not given)	5%	-31%	i	-6%
CC1=C[C@@H](CNC(=O)NCc2ccccc2)[C@H](C(C)C)C[C@H]1CC(=O)NCc1cccnc1	1%	-13%	i	-16%
CCN1c2cc(C(=O)Nc3ccc(OC)c(OC)c3)ccc2C(=O)N2CCCCC21 (stereo not given)	-12%	?	i	?
COCCNC(=O)C1CCCCN1Cc1ccc(-c2ccccc2OC)cc1 (stereo not given)	nt	45µM*!	nt	?
Cn1nccc1CN1CCC2(C1)C(=O)N(CCc1ccccc1)c1ccccc12 (stereo not given)	-1%	35µM*!	i	?
O=C(c1cnc2n[nH]c(-c3ccccc3)c2n1)N1CCOCC1	-11%[70.6 µM]	?	i	?
CC(C)(C)c1nnc2n1C(C(=O)N1CCN(c3ncccn3)CC1)CC2 (stereo not given)	nt	i	nt	i
CCCCc1cc(C[C@H]2CNCC[C@H]2CC(=O)N2CCC(Cc3ccccc3)CC2)no1	2%	?	i	28µM*
COc1ccc(-c2[nH]nc3ncc(-c4ccc(OC)nc4)nc23)c(C)c1	4%[70.6 µM]	22µM*	i	?
Cc1cc(C)n(-c2cccc(CN(C)C(=O)c3cn(Cc4ccc(Cl)cc4)nn3)c2)n1	-25%	?	i	?
COc1ccc(C2Cn3cnc(C(=O)N4CCC(C(=O)Nc5ccc(F)c(C)c5)CC4)c3CO2)cc1 (stereo not given)	-9%	4%	i	i
c1cc(-c2cc3c(ccn3Cc3ccncc3)c(N3CCOCC3)n2)c2cn[nH]c2c1	-18%[70.6 µM]	89µM*	i	14µM*
C[S+](=O)([O-])c1ccc(-c2nnc3ccc(C(=O)NCc4ccc(Cl)cc4)cn23)cc1	nt	-6%	nt	?
SMILES	hNpr1 antagonist	HEK293 tox	Luciferase inh	3T3 cytotox
O=C(NCCCc1ccccc1)C1CCN(c2nccc(Nc3ccccc3F)n2)CC1	nt	35µM*	nt	?
COc1ccccc1CCNC(=O)C1CC(c2ccccc2)CN(C(=O)C2CC2)C1 (stereo not given)	-1%	32µM*	i	?
CCC(NCc1c(C(=O)N2CCCCCC2)nc2cc(C)ccn12)c1ccc(C)cc1 (stereo not given)	-7%	18µM*	i	45µM*
Cc1nn(-c2ccccc2)c2c1C(C(C)C)N(C1CCN(C(=O)C3CCCC3)C1)C2=O (stereo not given)	nt	?	nt	20µM*
CCn1ncc(NC(=O)Cn2ncc3cc(-c4ccc(F)cc4F)ccc32)n1	13µM*	-64%	?	?
Fc1ccc(C2Cn3cnc(-c4nc(-c5ccc6c(c5)OCO6)no4)c3CO2)cc1 (stereo not given)	-10%	?	?	25µM*
CCc1nc2c(c(-c3ccc(Cl)cc3)n1)CN([S+](=O)([O-])c1cccs1)CC2	3%	-19%	i	-15%
Cc1cc(C)n(Cc2ccc(C(=O)NCC3CCCCC(=O)N3)o2)n1 (stereo not given)	nt	-9%	nt	-20%
Cn1cc(-c2cnc3[nH]cc(CC(=O)NC4CCC4)c3c2)cn1	-2%[70.6 µM]	?	i	32µM*
CC1(C(=O)NCc2cccnc2)CCc2cnc(NCc3ccccc3)nc21 (stereo not given)	-2%[70.6 µM]	-26%[172 µM]	i	35µM*
CCOC(=O)NC1CCCN(Cc2cccc(-c3ccc(C)c(Cl)c3)c2)C1 (stereo not given)	nt	40µM*	nt	?
COc1ccccc1-c1cnc(Nc2cccnc2)c2c1CCO2	?	79µM*	?	?
COCCCNC(=O)C(C)(C)Oc1nn(Cc2cccc(Cl)c2)c2ccccc12	?	?	i	?
O=C1NCCCCCCN(C(=O)c2cccnc2)[C@H]2C[C@H](C(=O)N3CCc4ccccc4C3)C[C@@H]12	1%	-2%	i	28µM*
COCCN1C(=O)CCC2(CNC(=O)CCc3nc4ccccc4[nH]3)CCCC=C12 (stereo not given)	7%	3%	i	i
O=C(NC1CCN(c2ccnc3ccnn23)CC1)c1ccc(Cl)nc1	nt	?	nt	-24%
Cc1noc2c(NCCCn3ccnc3)cc(-c3ccccc3)nc12	3%[70.6 µM]	?	i	11µM*
CCCc1nc(C(=O)N(C)CCCc2cnn(C)c2)cs1	3%	-8%	i	5%
O=C(c1cccc2[nH]ccc12)N1CC(Oc2ccc(-c3nc(-c4ccccc4)no3)cc2)C1	-27%	?	16µM*	?
COc1cccc(C(=O)N2CCCC(c3nn(-c4ccc(Cl)cc4)c(=O)[nH]3)C2)c1 (stereo not given)	13%	?	i	?
CSc1cccc(NC(=O)Cn2c(-c3ccc(Cl)cc3)nc(C)c(CCO)c2=O)c1	-7%	32µM*	i	-13%
O=[N+]([O-])c1cccc(-c2noc([C@@H]3Cc4nc[nH]c4CN3CC3CCCCC3)n2)c1	-14%[70.6 µM]	56µM*	i	71µM*
c1ccc(CNC[C@H]2Cn3c(-c4ccc5c(c4)OCCO5)cnc3CO2)cc1	-23%[70.6 µM]	?	i	-22%[138 µM]

Compound activity: PubChem, National Center for Advancing Translational Sciences (NCATS)
